This passage reports growth results from PubChem BioAssay (NCI).

SMILES strings stand for the structures. This is part of a sample that, as a whole, favours compounds with a hit. Of some 83,000 tested, about 20% had one in any assay.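 How to read the values: 0–100, growth inhibition (40 = 60% inhibited); 0, no net growth; -100 to 0, cell death (-40 = 40% of starting cells died; -100 = all dead).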 A number with no mark means an inactive call. Activity calls are given as the source filed them. The calls were made as follows: active = growth percent below 10; inactive = the rest.

The subject of the first assay is M14 melanoma. Kind of assay: NCI-60 one-dose screen, 48 h (100 = growth as untreated, 0 = no growth, -100 = all killed). The settings on record: 10 µM unless noted.
Consider `ClCCN(CCCl)C(c1ccccc1)c1ccc(Cl)cc1` (configuration not stated), for which the growth is 90.4%.

On to `CCCCNCCc1ccccn1`, for which the growth is 99.6%.

For the compound `CC(=O)C1C(=O)N(C)C(=O)N(C)C1=O`, the growth is 110%.

In the case of `CC1(C)N=C(N)N=C(N)N1c1cccc(C(=O)Nc2cccc(S(=O)(=O)F)c2)c1`, the growth was 102%.

On to `C[C@]12CC[C@@H]3C4=C(CC[C@H]3[C@@H]1CC[C@@H]2O)CC(=O)CC4`, for which the growth was 107%.

Consider `Oc1ccccc1OB(Oc1ccccc1O)N(CCCl)CCCl`, for which the growth was 85.2%.

In the case of `NC(Cc1ccc2c(c1)OCO2)c1ccc2c(c1)OCO2` (configuration not stated), the growth is 102%.

As to `COc1ccc(-c2ccc(OC)c(OC)c2OC)cc1`, the growth is 3.01% (active).

Turning to `CC1(C)N=C(N)N=C(N)N1c1ccc(CCCCc2ccc(S(=O)(=O)F)cc2)c(Cl)c1`, the growth was 24.3%.

Consider `COc1ccc(C2=NN(c3ccccc3)C(c3sc(N(CCCl)CCCl)nc3Cl)C2)cc1` (configuration not stated), for which the growth is 93.6%.

On to `N#CC1c2ccccc2C=CN1C(=O)c1ccc(N(CCCl)CCCl)cc1` (configuration not stated), for which the growth was 116%.

With `CSc1ccccc1NP1(=O)OCC(C)([N+](=O)[O-])CO1` (configuration not stated), the growth was 101%.

On to `Cc1ccc(N)cc1[As]=[As]c1cc(N)ccc1C` (configuration not stated), for which the growth is -72.2% (active).

Regarding `C/C(=N/OC(=O)N(C)C)c1cc(Cl)ccc1Cl`, the growth is 109%.

With `CCC(C)[C@H]1O[C@]2(C=C[C@@H]1C)C[C@@H]1C[C@@H](C/C=C(\C)[C@@H](OC3C[C@H](OC)C(O[C@H]4C[C@H](OC)[C@@H](O)[C@H](C)O4)[C@H](C)O3)[C@@H](C)/C=C/C=C3\CO[C@@H]4[C@H](O)C(C)=C[C@@H](C(=O)O1)[C@]34O)O2` (some centres not stated), the growth was -46.7% (active).

In the case of `CC1(C)N=C(N)N=C(N)N1c1ccc(CCCCc2ccc(S(=O)(=O)F)cc2)cc1`, the growth is 27.6%.

Regarding `Cc1ccc(C(=O)C2CN(C)CCC2(O)c2ccc(C)cc2)cc1` (configuration not stated), the growth was 113%.

As to `O=S(=O)(O)c1ccc(-c2ccc([As](=O)(O)O)cc2)cc1`, the growth is 100%.

As for `O=C1NC(=O)C(CN2C(=O)C3(c4ccccc42)[C@H](Cl)C(=O)N3c2ccccc2)C(=O)N1` (some centres not stated), the growth was 105%.

As to `O=[N+]([O-])c1cc([N+](=O)[O-])c(Cl)c(Cl)c1Cl`, the growth was -8.63% (active).

As to `C=CCC1(CC)C(=O)NC(=S)NC1=O`, the growth is 115%.

`C/C(=N/OC(=O)N(C)C)c1ccc(Cl)cc1Cl`: the growth was 106%.

In the case of `CCC[CH2][Sn]([CH2]CCC)([CH2]CCC)[O]C(=O)CC`, the growth is -91.4% (active).

As for `O=C(NCc1ccc([N+](=O)[O-])cc1)Nc1ccc(S(=O)(=O)F)cc1`, the growth is 93.5%.

Regarding `n1nc(-c2nonc2-c2nn[nH]n2)n[nH]1`, the growth is 115%.

Consider `CNC(=O)Oc1ccccc1-c1ccccc1`, for which the growth is 99.7%.

Regarding `CC1(C)N=C(N)N=C(N)N1c1ccc(OCCCCOc2ccc(S(=O)(=O)F)cc2)c(Cl)c1`, the growth is 19%.

Consider `CCCCOC(=O)c1ccccc1C(=O)O.CCCCOC(=O)c1ccccc1C(=O)O.[Cu+2]`, for which the growth is 101%.

As to `O=[N+]([O-])c1ccc2cnn(CSP(=S)(c3ccccc3)c3ccccc3)c2c1`, the growth is 58.1%.

On to `NC(=O)C(Cl)Cl`, for which the growth was 112%.

Take `CCN(CC)c1ccc(C=C2C(=O)NC(=S)NC2=O)cc1`: the growth was 102%.

For `Clc1ccc(SSC(Cl)(Cl)Cl)cc1`, the growth is 107%.

Consider `[O]=[Sn]([CH]1CCCCC1)[CH]1CCCCC1`, for which the growth is -88.6% (active).

Turning to `ClCCN(CCCl)c1nc(Cl)c(C2CC(c3ccccc3)=NN2c2ccccc2)s1` (configuration not stated), the growth was 92.4%.

As for `CC(=O)C1CCC2C3CC=C4CC(OC(=O)Cc5ccc(N(CCCl)CCCl)cc5)CCC4(C)C3CCC12C` (configuration not stated), the growth is 97.4%.

As for `Cc1ccccc1O`, the growth was 101%.

With `O=[N+]([O-])c1ccccc1N1CCNCC1`, the growth is 97.8%.

For the compound `CC(=O)Nc1ccc(C=C2C(=O)NC(=O)NC2=O)cc1`, the growth is 106%.

Another assay has as its system HCT-15 colon. Described as above. Particulars: 10 µM.
Regarding `ClCCN(CCCl)C(c1ccccc1)c1ccc(Cl)cc1` (configuration not stated), the growth is 82.9%.

Consider `CCCCn1cc(C(=O)/C(C#N)=C/c2cc3ccccc3nc2Cl)c2cc(OC)ccc21`, for which the growth is 94.3%.

Regarding `CCCCNCCc1ccccn1`, the growth is 102%.

Consider `CC(=O)C1C(=O)N(C)C(=O)N(C)C1=O`, for which the growth is 93.4%.

Regarding `C[C@]12CC[C@@H]3C4=C(CC[C@H]3[C@@H]1CC[C@@H]2O)CC(=O)CC4`, the growth was 100%.

Take `Oc1ccccc1OB(Oc1ccccc1O)N(CCCl)CCCl`: the growth was 75.7%.

With `NC(Cc1ccc2c(c1)OCO2)c1ccc2c(c1)OCO2` (configuration not stated), the growth was 115%.

Turning to `COc1ccc(-c2ccc(OC)c(OC)c2OC)cc1`, the growth was 27.1%.

In the case of `CC1(C)N=C(N)N=C(N)N1c1ccc(CCCCc2ccc(S(=O)(=O)F)cc2)c(Cl)c1`, the growth is 29.5%.

In the case of `COc1ccc(C2=NN(c3ccccc3)C(c3sc(N(CCCl)CCCl)nc3Cl)C2)cc1` (configuration not stated), the growth is 97.9%.

Turning to `N#CC1c2ccccc2C=CN1C(=O)c1ccc(N(CCCl)CCCl)cc1` (configuration not stated), the growth was 81.4%.

As to `CSc1ccccc1NP1(=O)OCC(C)([N+](=O)[O-])CO1` (configuration not stated), the growth was 93.1%.

In the case of `Cc1ccc(N)cc1[As]=[As]c1cc(N)ccc1C` (configuration not stated), the growth is -68.5% (active).

Consider `C/C(=N/OC(=O)N(C)C)c1cc(Cl)ccc1Cl`, for which the growth was 100%.

In the case of `CCC(C)[C@H]1O[C@]2(C=C[C@@H]1C)C[C@@H]1C[C@@H](C/C=C(\C)[C@@H](OC3C[C@H](OC)C(O[C@H]4C[C@H](OC)[C@@H](O)[C@H](C)O4)[C@H](C)O3)[C@@H](C)/C=C/C=C3\CO[C@@H]4[C@H](O)C(C)=C[C@@H](C(=O)O1)[C@]34O)O2` (some centres not stated), the growth is -20.2% (active).

Turning to `CC1(C)N=C(N)N=C(N)N1c1ccc(CCCCc2ccc(S(=O)(=O)F)cc2)cc1`, the growth is 36.8%.

For `O=S(=O)(O)c1ccc(-c2ccc([As](=O)(O)O)cc2)cc1`, the growth was 103%.

With `O=C1NC(=O)C(CN2C(=O)C3(c4ccccc42)[C@H](Cl)C(=O)N3c2ccccc2)C(=O)N1` (some centres not stated), the growth is 94.7%.

On to `O=[N+]([O-])c1cc([N+](=O)[O-])c(Cl)c(Cl)c1Cl`, for which the growth was -49.1% (active).

On to `C=CCC1(CC)C(=O)NC(=S)NC1=O`, for which the growth was 99.9%.

For `C/C(=N/OC(=O)N(C)C)c1ccc(Cl)cc1Cl`, the growth is 105%.

In the case of `CCC[CH2][Sn]([CH2]CCC)([CH2]CCC)[O]C(=O)CC`, the growth was -72.9% (active).

`O=C(NCc1ccc([N+](=O)[O-])cc1)Nc1ccc(S(=O)(=O)F)cc1`: the growth was 87.1%.

On to `n1nc(-c2nonc2-c2nn[nH]n2)n[nH]1`, for which the growth is 106%.

Take `CNC(=O)Oc1ccccc1-c1ccccc1`: the growth was 106%.

In the case of `CC1(C)N=C(N)N=C(N)N1c1ccc(OCCCCOc2ccc(S(=O)(=O)F)cc2)c(Cl)c1`, the growth is 32.8%.

With `CCCCOC(=O)c1ccccc1C(=O)O.CCCCOC(=O)c1ccccc1C(=O)O.[Cu+2]`, the growth is 112%.

On to `NC(=O)C(Cl)Cl`, for which the growth is 97.6%.

For `CCN(CC)c1ccc(C=C2C(=O)NC(=S)NC2=O)cc1`, the growth is 77.5%.

On to `Clc1ccc(SSC(Cl)(Cl)Cl)cc1`, for which the growth was 112%.

As for `[O]=[Sn]([CH]1CCCCC1)[CH]1CCCCC1`, the growth was -78.1% (active).

Regarding `ClCCN(CCCl)c1nc(Cl)c(C2CC(c3ccccc3)=NN2c2ccccc2)s1` (configuration not stated), the growth is 101%.

With `O=[N+]([O-])c1ccccc1N1CCNCC1`, the growth is 105%.

On to `CC(=O)Nc1ccc(C=C2C(=O)NC(=O)NC2=O)cc1`, for which the growth is 103%.
